Measurements: PubChem BioAssay (EPA / NIEHS)
Results filed as inconclusive are left out. More than one record can exist for a structure, and the calls need not agree. The source made the active and inactive calls. How the source made its calls, unless noted: active means hit-call score of the fitted dose curve at least 0.9, where 1 is the maximum; inconclusive means response in the unintended direction; inactive means score below 0.9.

What was measured:
[1] = read-out: UDP glucuronosyltransferase (UGT1A6), UGT1A6 (gene 54578); assay: LTEA_HepaRG_UGT1A6: Life Technologies and Expression Analysis (LTEA) Assay for UDP glucuronosyltransferase (UGT1A6) using HepaRG (AID 2283539; active means hit-call score of the fitted dose curve at least 0.9, where 1 is the maximum; inactive means score below 0.9); details: mRNA level, 48 h; actives raise or lower the signal
In short: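 Expression was quantified by TaqMan qRT-PCR on Fluidigm arrays with ACTB/GAPDH/POLR2A normalization and bidirectional fitting against 0.5% DMSO. HepaRG cells (~100,000/well) were treated in duplicate for 48 h at eight half-log concentrations up to 100 uM in serum-free induction medium.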

[2] = read-out: X-box binding protein 1 (XBP1), XBP1 (gene 7494); assay: LTEA_HepaRG_XBP1: Life Technologies and Expression Analysis (LTEA) Assay for X-box binding protein 1 (XBP1) using HepaRG (AID 2283540; active means hit-call score of the fitted dose curve at least 0.9, where 1 is the maximum; inactive means score below 0.9); details: mRNA level, 48 h; actives raise or lower the signal
In short: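 XBP1 transcript by qRT-PCR (housekeeping-normalized: ACTB, GAPDH, POLR2A) after 48 h chemical treatment of HepaRG cells, 8-point half-log series topping at 100 uM, vehicle 0.5% DMSO. Gain and loss of signal fitted relative to DMSO.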

[3] = LTEA_HepaRG_LDH_cytotoxicity: Cytotoxicity Assessment in the Life Technologies and Expression Analysis (LTEA) Assay (AID 2283563)
In short: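 LDH release into culture medium read after 48 h chemical treatment of HepaRG cells. Duplicate wells, eight-point half-log series topping at 100 uM, 0.5% DMSO vehicle and baseline.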

[4] = biological target: Cellular tumor antigen p53 (Homo sapiens) (UniProt P04637); assay: TOX21_p53_BLA_p2_ratio: Tox21 HCT-116 p53 Agonism Beta-lactamase Assay, Ratio, Phase 2 (AID 2283592)
In short: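 Read-out is the blue/green (460/530 nm, 405 nm excitation) ratio after 2 h CCF4-AM loading, fitted as gain versus DMSO. Compounds, pinned at 217-fold dilution from DMSO stocks, stayed 16 h on HCT-116 beta-lactamase reporter cells seeded 5 h earlier.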

[5] = biological target: Cellular tumor antigen p53 (Homo sapiens) (UniProt P04637); assay: TOX21_p53_BLA_p3_ratio: Tox21 HCT-116 p53 Agonism Beta-lactamase Assay, Ratio, Phase 3 (AID 2283596)
In short: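 Cells were seeded at 4000/well, rested 5 h at 37C, then dosed with DMSO compound solutions (217-fold dilution) for 16 h. CCF4-AM substrate was loaded for 2 h at room temperature, and the 460/530 nm emission ratio was fitted for gain of signal versus DMSO.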

[6] = TOX21_p53_BLA_p4_viability: Viability Assessment in the Tox21 HCT-116 p53 Agonism Beta-lactamase Assay, Phase 4 (AID 2283597);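 further: hits lower the luminescence signal meaning cytotoxicity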
In short: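 Cytotoxicity as reduced cellular ATP (CellTiter-Glo luminescence, 30 min room temperature), measured in the same wells following the CCF4 FRET p53 reading. Human HCT-116 cells received compounds in DMSO (217-fold dilution) for 16 h.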

[7] = biological target: Cellular tumor antigen p53 (Homo sapiens) (UniProt P04637); assay: TOX21_p53_BLA_p5_ratio: Tox21 HCT-116 p53 Agonism Beta-lactamase Assay, Ratio, Phase 5 (AID 2283599)
In short: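 HCT-116 p53-bla cells (4000/well) plated 5 h, dosed with compound (217-fold DMSO dilution) for 16 h at 37 C; CCF4-AM substrate 2 h at room temperature. Activity is the 460/530 nm emission ratio (405 nm excitation), fitted in gain-of-signal direction versus DMSO.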

[8] = TOX21_p53_BLA_p5_viability: Viability Assessment in the Tox21 HCT-116 p53 Agonism Beta-lactamase Assay, Phase 5 (AID 2283600)
In short: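 Viability came from CellTiter-Glo ATP luminescence, read after 30 min at room temperature. Before this, HCT-116 p53-bla cells (4000/well) had 16 hours of compound exposure at 37C, with DMSO stocks diluted 217-fold on transfer.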

[9] = biological target: Cellular tumor antigen p53 (Homo sapiens) (UniProt P04637); assay: TOX21_p53_BLA_p4_ratio: Tox21 HCT-116 p53 Agonism Beta-lactamase Assay, Ratio, Phase 4 (AID 2283601)
In short: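 HCT-116 p53 beta-lactamase reporter cells (4000/well) preincubated 5 h, then compound (217-fold dilution of DMSO stock) for 16 h at 37C. CCF4-AM substrate added 2 h at room temperature; 460/530 nm emission ratio fitted upward versus DMSO.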

[10] = Tanguay_ZF_120hpf_MORT_legacy: (Legacy) Oregon State University Tanguay Lab 120 Hour Post-fertilization zebrafish Assay for Mortality (AID 2283633);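 on AC50: fitted as increase in binary mortality versus DMSO negative control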
In short: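 Static waterborne exposure from 6 to 120 hpf at 28C of single dechorionated wild-type (5D) embryos per well, 0.64% DMSO final. Death recorded present/absent by brightfield at 24 and 120 hpf.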

[11] = Tanguay_ZF_120hpf_YSE_legacy: (Legacy) Oregon State University Tanguay Lab 120 Hour Post-fertilization zebrafish Assay for Yolk Sac Edema (AID 2283634);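 on AC50: actives raise the incidence of yolk sac edema above the DMSO baseline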
In short: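 Presence or absence of yolk sac edema was recorded at 120 hpf in surviving larvae. These were wild-type Tropical 5D embryos, chorion removed at 4 hpf, held in static exposure at 28C from 6 hpf with 0.64% DMSO vehicle.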

[12] = Tanguay_ZF_120hpf_AXIS_legacy: (Legacy) Oregon State University Tanguay Lab 120 Hour Post-fertilization zebrafish Assay for Body Axis Malformation (AID 2283635);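 on AC50: potency for an increased fraction of larvae scored with body axis malformation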
In short: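 Binary scoring of axis defects at 120 hpf under brightfield, fitted positive versus DMSO. Tropical 5D embryos, chorion removed by pronase at 4 hpf, were singly exposed in sealed, dark plates at 28C from 6 hpf; DMSO 0.64% final.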

[13] = Tanguay_ZF_120hpf_SNOU_legacy: (Legacy) Oregon State University Tanguay Lab 120 Hour Post-fertilization zebrafish Assay for Snout Malformation (AID 2283637)
In short: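 Binary brightfield scoring of snout malformation at 120 hpf. Dechorionated 5D wild-type embryos, one per well, static exposure from 6 hpf at 28C, sealed and dark; final DMSO 0.64% (vol/vol), DMSO as baseline; 5uM trimethyltin chloride positive control.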

[14] = Tanguay_ZF_120hpf_JAW_legacy: (Legacy) Oregon State University Tanguay Lab 120 Hour Post-fertilization zebrafish Assay for Jaw Malformation (AID 2283638)
In short: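 Binary jaw-malformation call at 120 hpf by brightfield microscopy. Embryos (Tropical 5D strain, chorion removed at 4 hpf) were dosed statically at 6 hpf, one per well, at 28C with 0.64% DMSO. Embryos that died were not scored.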

[15] = Tanguay_ZF_120hpf_OTIC_legacy: (Legacy) Oregon State University Tanguay Lab 120 Hour Post-fertilization zebrafish Assay for Otic Vesicle Malformation (AID 2283639)
In short: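 Brightfield scoring at 120 hpf, binary present/absent; DMSO negative control, 5uM trimethyltin chloride positive control. Static exposure at 28C, final DMSO 0.64% (vol/vol). Dead embryos not scored for malformation.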

[16] = Tanguay_ZF_120hpf_PE_legacy: (Legacy) Oregon State University Tanguay Lab 120 Hour Post-fertilization zebrafish Assay for Pericardial Edema (AID 2283640);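 on AC50: potency for increased incidence of pericardial edema versus DMSO baseline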
In short: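 Scoring was binary, by brightfield microscopy at 120 hpf, and skipped where mortality occurred. Wild-type embryos were kept under sealed, foil-covered static exposure at 28C in 0.64% (vol/vol) DMSO.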

[17] = Tanguay_ZF_120hpf_BRAI_legacy: (Legacy) Oregon State University Tanguay Lab 120 Hour Post-fertilization zebrafish Assay for Brain Malformation (AID 2283641)
In short: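 Binary brightfield scoring of brain malformation at 120 hpf in Tropical 5D larvae held under static exposure at 28C (0.64% v/v DMSO), non-mortality endpoints skipped if dead. Positive control: 5uM trimethyltin chloride; fit versus DMSO.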

[18] = ATG_XTT_Cytotoxicity: Cytotoxicity Assessment in the Attagene TRANS-FACTORIAL HepG2 Assay (AID 2283584)
In short: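 Viability endpoint from XTT after 24 h chemical exposure of reporter-transfected human HepG2 liver cells; signal loss fitted relative to DMSO negative control.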

[19] = Tanguay_ZF_120hpf_EYE_legacy: (Legacy) Oregon State University Tanguay Lab 120 Hour Post-fertilization zebrafish Assay for Eye Malformation (AID 2283636);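 further: binary presence or absence of eye malformation scored by brightfield in 120 hpf larvae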
In short: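 5D wild-type embryos, pronase-dechorionated at 4 hpf; static exposure 6–120 hpf, 28C, dark; DMSO 0.64% final; 5uM trimethyltin chloride positive control. Binary eye-defect scoring at 120 hpf; dead embryos not scored.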

[20] = TOX21_p53_BLA_p2_viability: Viability Assessment in the Tox21 HCT-116 p53 Agonism Beta-lactamase Assay, Phase 2 (AID 2283591);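 further: compound exposure lasted 16 h at 37 °C; actives lower the ATP signal meaning cytotoxicity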
In short: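 HCT116 p53-bla cells, 4000/well, dosed after 5 h plating (217-fold dilution of DMSO stocks) and incubated 16 h at 37C. Viability taken as cellular ATP by CellTiter-Glo luminescence after 30 min RT; signal loss marks cytotoxicity.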

Measured: AC50

Sequence of Cellular tumor antigen p53 (Homo sapiens) (P04637 whole entry, looked up): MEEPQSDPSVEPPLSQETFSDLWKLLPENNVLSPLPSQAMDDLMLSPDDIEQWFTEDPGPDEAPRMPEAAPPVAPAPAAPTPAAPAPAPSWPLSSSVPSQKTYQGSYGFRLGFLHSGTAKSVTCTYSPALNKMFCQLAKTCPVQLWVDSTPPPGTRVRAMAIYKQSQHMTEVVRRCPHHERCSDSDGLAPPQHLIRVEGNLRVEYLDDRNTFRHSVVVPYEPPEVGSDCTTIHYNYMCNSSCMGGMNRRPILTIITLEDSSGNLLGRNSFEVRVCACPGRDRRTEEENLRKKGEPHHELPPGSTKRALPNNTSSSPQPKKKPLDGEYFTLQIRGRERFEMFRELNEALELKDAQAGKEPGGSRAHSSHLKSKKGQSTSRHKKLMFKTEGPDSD

COC(=O)c1c(C(F)F)nc(C(F)(F)F)c(C2=NCCS2)c1CC(C)C
not listed: [18] | [19] | [20]
inactive: all other assays above

N#Cc1c[nH]cc1-c1cccc2c1OC(F)(F)O2
active: [4] 7.61 µM | [5] 8.51 µM | [7] 5.39 µM | [9] 6.17 µM | [10] 25.9 µM
not listed: [2] | [15] | [20]
inactive: all other assays above

CCN(CC)C(=O)C(C)Oc1cccc2ccccc12 (stereo not drawn)
active: [11] 55 µM
not listed: [2] | [8]
inactive: all other assays above

Nc1c(Cl)c(Cl)nc(C(=O)O)c1Cl
active: [4] 75.6 µM
not listed: [11] | [12] | [13] | [15] | [18] | [19] | [20]
inactive: all other assays above

C=C(C)CN(CC)c1c([N+](=O)[O-])cc(C(F)(F)F)cc1[N+](=O)[O-]
active: [9] 0.000117 µM
not listed: [2] | [6] | [8] | [15] | [19]
inactive: all other assays above

COCC(=O)N(c1c(C)cccc1C)C(C)C(=O)OC (stereo not drawn)
not listed: [15] | [18] | [19] | [20]
inactive: all other assays above

COC(=O)NC(=S)Nc1ccccc1NC(=S)NC(=O)OC
active: [11] 47.7 µM | [13] 50.3 µM | [16] 52.6 µM
not listed: [5] | [6] | [15] | [17] | [18]
inactive: all other assays above

Cc1cnc(C2=NC(C)(C(C)C)C(=O)N2)c(C(=O)O)c1 (stereo not drawn)
not listed: [4] | [5] | [7] | [9] | [15] | [18] | [20]
inactive: all other assays above

CCCN(CC)CC1COC2(CCC(C(C)(C)C)CC2)O1 (stereo not drawn)
not listed: [5] | [7] | [9] | [15] | [18]
inactive: all other assays above

Cc1ccc(N=CN(C)C=Nc2ccc(C)cc2C)c(C)c1
not listed: [14] | [18]
inactive: all other assays above

CCCCOCN(C(=O)CCl)c1c(CC)cccc1CC
active: [6] 67.9 µM | [9] 66 µM
not listed: [7] | [15] | [18] | [20]
inactive: all other assays above

CNC(=O)N(C)c1nnc(C(C)(C)C)s1
not listed: [11] | [12] | [15] | [18] | [20]
inactive: all other assays above

COP(=S)(OC)SCn1nnc2ccccc2c1=O
inactive: [1] | [2] | [3] | [18] | [4] | [5] | [6] | [7] | [8] | [9] | [10] | [11] | [19] | [13] | [14] | [15] | [16] | [17]
active: [4] 73.9 µM | [9] 43.5 µM | [12] 17.3 µM

COc1cc(OC)nc(NC(=O)NS(=O)(=O)c2ncccc2OCC(F)(F)F)n1
not listed: [4] | [8] | [15] | [18] | [20]
inactive: all other assays above

N#CN=C1SCCN1Cc1ccc(Cl)nc1
not listed: [4] | [6] | [8] | [15] | [18] | [20]
inactive: all other assays above

N#Cc1c(Cl)cccc1Cl
not listed: [4] | [6] | [8] | [18] | [20]
inactive: all other assays above
